# Sampled rows, rich in hits. Any-hit rate of the full collection: about 4.6%.
# CF NFkB block: cystic fibrosis NF-kB activation inhibition; hit rate 0.86% among 360,000; inhibition, % at 5 µM; KKLEB NF-kB-GFP reporter, PAF-induced, GFP fluorescence overnight;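 active = at least 50% inhibition at 5 µM, scaled per plate between neutral and stimulator controls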;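 note: PAF is a Pseudomonas aeruginosa culture filtrate used as stimulus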
# Peg3 prom inh: reduces Peg3 promoter-driven luciferase expression in HeLa; HeLa PEG-Prom luciferase reporter, luminescence, overnight; inhibition, % at 20 µM; hit rate 1.7% among 360,000;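 active = inhibition of at least 50% at 20 µM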
# HIF-2a inh: blocks HIF-2a reporter activity. 786-0 RCC cells HIF-2a reporter, luciferase luminescence, overnight. inhibition, % at 18.8 µM. hit rate 0.72% among 360,000. AID 624352;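 active = inhibition of the luminescence signal of 40% or more relative to plate controls, in a single-dose primary screen at 18.75 µM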
# KKLEB tox: counter-screen for CF NF-kB inhibitors: cytotoxicity. activity change (cytotoxicity), % at 5 µM. hit rate 0.36% among 360,000. KKLEB CF airway cells viability, ATPlite luminescence, overnight; active compounds read low; cells stimulated with P. aeruginosa culture filtrate;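 active = corrected activity change at or below -50% at 5 µM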
# Mdm2 MdmX PPI: disrupts the human Mdm2-MdmX interaction. O15151+Q00987. hit rate 3% among 330,000. SaOS-2 split-luciferase Mdm2/MdmX complementation, luminescence. inhibition, % at 8 µM;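 active = inhibition of at least 50% at 8 µM in the primary screen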
# Target sequence (O15151 whole entry, looked up): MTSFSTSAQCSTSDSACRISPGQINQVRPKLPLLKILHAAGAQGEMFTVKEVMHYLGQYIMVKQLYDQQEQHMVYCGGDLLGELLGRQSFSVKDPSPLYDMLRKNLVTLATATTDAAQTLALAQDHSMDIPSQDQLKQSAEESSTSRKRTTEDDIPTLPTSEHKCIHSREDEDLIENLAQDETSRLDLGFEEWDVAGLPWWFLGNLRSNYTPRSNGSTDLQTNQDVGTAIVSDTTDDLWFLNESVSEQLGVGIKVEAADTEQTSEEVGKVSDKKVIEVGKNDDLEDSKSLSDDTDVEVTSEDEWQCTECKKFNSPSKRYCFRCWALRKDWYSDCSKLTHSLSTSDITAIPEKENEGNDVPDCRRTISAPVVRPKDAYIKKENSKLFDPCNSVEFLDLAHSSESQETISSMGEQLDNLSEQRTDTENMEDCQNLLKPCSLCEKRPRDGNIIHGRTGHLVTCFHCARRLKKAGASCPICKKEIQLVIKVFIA
# Target sequence (Q00987 whole entry, looked up): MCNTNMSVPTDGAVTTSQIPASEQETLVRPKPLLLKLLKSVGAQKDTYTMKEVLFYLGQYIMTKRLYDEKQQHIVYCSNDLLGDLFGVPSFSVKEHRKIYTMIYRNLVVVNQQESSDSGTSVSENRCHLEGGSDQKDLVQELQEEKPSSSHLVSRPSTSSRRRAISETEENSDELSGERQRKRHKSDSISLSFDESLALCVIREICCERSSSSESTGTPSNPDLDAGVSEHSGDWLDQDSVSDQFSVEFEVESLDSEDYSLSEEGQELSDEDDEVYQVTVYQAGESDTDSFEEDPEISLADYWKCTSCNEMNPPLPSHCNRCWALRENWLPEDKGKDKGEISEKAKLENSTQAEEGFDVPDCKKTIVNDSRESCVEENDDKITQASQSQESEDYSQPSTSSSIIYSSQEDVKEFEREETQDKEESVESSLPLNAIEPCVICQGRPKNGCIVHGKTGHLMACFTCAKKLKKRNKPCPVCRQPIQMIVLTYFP
# ABHD5 PLIN5 PPI: ABHD5-PLIN5 protein interaction inhibition; hit rate 0.78% among 360,000; AID 602281; inhibition, % at 4 µM; Split G. princeps luciferase complementation, luminescence, 4 h; Q00G26+Q8WTS1;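 active = inhibition above the mean inhibition across every tested compound plus 3 SD, cut at about 22% in these data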
# Mdm2 MdmX conf: confirmation of human Mdm2/MdmX interaction inhibitors | shares compounds with Mdm2 MdmX PPI | Mdm2-MdmX binding, luminescent assay | inhibition, % at 8 µM | hit rate 55% among 10,000 | AID 489028; in the data active = inhibition above about 40%
# Full FLuc ctr: full-length luciferase inhibition in Mdm2/MdmX counter-screen | shares compounds with Mdm2 MdmX PPI | SaOS-2 full-length luciferase counterscreen, luminescence | inhibition, % at 8 µM | hit rate 77% among 6,200 | AID 504607;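 active = mean inhibition at 8 µM reaching about 37%, which flags the compound as non-specific, limit read from the data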;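 note: p53-null SaOS-2 cells with luciferase driven by a doxycycline-inducible promoter; compound on cells about two nights before reading with doxycycline added after day one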
# Numbers stand for hits; n = inactive; x = not tested or not shown.
SMILES,CF NFkB block,Peg3 prom inh,HIF-2a inh,KKLEB tox,Mdm2 MdmX PPI,ABHD5 PLIN5 PPI,others
CCOC(=O)c1cc(-c2ccccc2)sc1NC(=O)COC(=O)c1ccc(Cl)c(S(N)(=O)=O)c1,n,n,n,n,54,n,Mdm2 MdmX conf=82;Full FLuc ctr=88
CC(C)=CCCC1(C)C=Cc2c(c(C)cc3c2[nH]c2cc(O)ccc23)O1 (stereo not drawn),n,n,n,n,68.8,n,Mdm2 MdmX conf=n
COc1ccc(C(=O)N/N=C/c2cc(Br)ccc2O)cc1OC,n,n,n,n,67.0,n,Mdm2 MdmX conf=64.2;Full FLuc ctr=n
O=C(NCCCCc1ccccc1)Nc1ccc(F)cc1F,n,n,n,n,n,n,
COC(=O)c1c(NC(=O)/C=C/C(=O)O)sc(C)c1-c1ccc(C)c(C)c1,n,n,n,n,53,n,Mdm2 MdmX conf=n
O=S(=O)(c1ccccc1)c1nnn2c1nc(NC1CCN(Cc3ccccc3)CC1)c1cc(Cl)ccc12,n,55,n,n,100,n,Mdm2 MdmX conf=n;Full FLuc ctr=52
O=C(NNC(=O)C(c1ccccc1)c1ccccc1)c1ccccn1,n,n,n,n,66,n,Mdm2 MdmX conf=66;Full FLuc ctr=42
O=C(C[C@H]1C/C=C\CC[C@H](Cc2ccc(F)cc2)C(=O)O[C@H](c2ccccc2)CNC1=O)N[C@H](CO)Cc1ccccc1,n,n,n,n,n,n,
O=C(CCc1ccccc1)Nc1cc2c3c(c1)CC(=O)N3CCC2,n,n,n,n,n,n,
COc1ccc2c(c1)-c1c(ssc1=S)C(C)(C)N2S(=O)(=O)c1ccc(C)cc1,n,n,n,n,58,n,Mdm2 MdmX conf=46;Full FLuc ctr=61
CCOC(=O)c1c(C)n(C)c2ccc(O)c(CN3CCN(C)CC3)c12,n,n,n,n,n,n,
CCOC(=O)c1c(-c2ccccc2)csc1NC(=O)c1cc(-c2ccccc2OC)on1,n,n,n,n,n,n,
COc1cccc(N2CCN(S(=O)(=O)c3ccc(-c4cnc(C5CC5)o4)cc3)CC2)c1,n,n,n,n,79,n,Mdm2 MdmX conf=n
COc1ccccc1N1CCN(C(=O)c2cc3c(C)nc4ccccc4c3o2)CC1,n,n,n,n,54,n,Mdm2 MdmX conf=n
Cc1ccc(NC(=O)c2ccccc2NS(=O)(=O)c2ccc(Cl)s2)cc1,59.9,n,n,n,89.6,n,Mdm2 MdmX conf=81.0;Full FLuc ctr=n
COc1cc(-c2nnc3sc(C4CCCCC4)nn23)cc(OC)c1OC,n,n,n,n,57.5,n,Mdm2 MdmX conf=n
O=C(CSc1nc(-c2ccccc2)cs1)NC(=O)NCc1ccco1,n,n,n,n,n,n,
O=C(CC[C@H]1O[C@@H](n2cnc3c(NC(=O)c4ccccc4)ncnc32)[C@H](O)[C@@H]1O)N[C@@H](CO)Cc1c[nH]c2ccccc12,n,n,n,n,x,n,
COc1cc(C2C(C#N)=C(N)Oc3cc(N(C)C)ccc32)cc2c1OCO2 (stereo not drawn),n,n,n,n,78,n,Mdm2 MdmX conf=64;Full FLuc ctr=112
COc1ccc(-c2nc(C(=O)NCC3CCCO3)cc3c2[nH]c2ccccc23)cc1 (stereo not drawn),n,n,n,n,n,n,
CCOC(=O)C1=CN(Cc2cccc(-c3ccc(F)cc3)c2)S(=O)(=O)N(C)C1C (stereo not drawn),n,n,n,n,n,n,
CN(C)CCCN(C(=O)COc1ccccc1)c1nc2ccc(F)cc2s1,n,n,n,n,n,n,
Cn1c(=O)c2[nH]c(C3CC3)nc2n(C)c1=O,n,n,n,n,x,n,
Cc1nnc2ccc(-c3cccc(NS(=O)(=O)c4ccccc4[N+](=O)[O-])c3)nn12,n,n,n,n,56,n,Mdm2 MdmX conf=55;Full FLuc ctr=82
Cn1c2nc(=O)n(-c3ccccc3)c(=O)c-2nc2c1CCCC2,n,n,n,n,x,n,
SMILES,CF NFkB block,Peg3 prom inh,HIF-2a inh,KKLEB tox,Mdm2 MdmX PPI,ABHD5 PLIN5 PPI,others
O=S(=O)(c1cnc(Cl)c(Cl)c1)N1CCCc2ccccc21,n,51.5,n,n,n,n,
CCC(=O)NC(=S)Nc1ccc(NC(=O)c2cc3ccccc3o2)c(OC)c1,n,n,n,n,54.2,n,Mdm2 MdmX conf=n
COc1ccc(C2/C(=C(/O)c3ccc4c(c3)CC(C)O4)C(=O)C(=O)N2CCCN2CCOCC2)cc1 (stereo not drawn),n,n,n,n,n,n,
CCCCOc1ccc(CN=C(N)N)cc1Cl,n,n,n,n,n,n,
COc1cccc(CN2CCC(N(CCc3ccccc3)Cc3ccccc3)CC2)c1OC,n,n,n,n,60.8,n,Mdm2 MdmX conf=n
O=c1c2c3c(sc2n2cnnc2n1CCc1ccccc1)CCCC3,n,n,n,n,n,n,
N#Cc1nccnc1S(=O)(=O)c1cccs1,x,x,x,x,74,x,Mdm2 MdmX conf=47;Full FLuc ctr=n
O=C1CC(c2cccc(Cl)c2)c2cc3c(cc2N1)CCC3 (stereo not drawn),n,n,n,n,54,n,Mdm2 MdmX conf=58;Full FLuc ctr=64
CCCCC[C@H](O)/C=C/[C@H]1CCC(=O)[C@@H]1CCCCCCC(=O)N1CCCCC1CO (stereo partly drawn),n,63.2,n,n,60.4,n,Mdm2 MdmX conf=43.5;Full FLuc ctr=54.2
CCOC(=O)CSc1nc2cc(C(=O)NCc3ccco3)ccc2c(=O)n1C1CCCCC1,n,n,n,n,n,n,
O=C1NC(C(=O)O)=CC(c2ccc([N+](=O)[O-])cc2)N1 (stereo not drawn),n,n,n,n,n,n,
COc1ccc(Cl)cc1NC(=S)N(CCCN1CCOCC1)Cc1cn(C)c2ccccc12,n,n,n,n,n,n,
CCOC(=O)c1[nH]c(C)c(C(=O)c2cc(F)ccc2F)c1C,n,n,n,n,59,n,Mdm2 MdmX conf=56;Full FLuc ctr=76
O=C(CSc1nnc2c(n1)[nH]c1ccccc12)NCc1ccccc1F,n,n,n,n,n,n,
Cc1[nH]n2c(=O)cc(C(C)C)nc2c1-c1ccccc1,n,n,n,n,n,n,
O=C(CCCc1ccccc1)c1ccc2c(c1)OCCO2,n,87,66,-57,90,n,Mdm2 MdmX conf=88;Full FLuc ctr=57
CN(Cc1ccccc1)S(=O)(=O)c1ccc2[nH]c(=O)ccc2c1,n,n,n,n,n,n,
CC(=O)c1ccc(S(=O)(=O)N2CCN(C(=O)c3ccc(-n4nc(C)c(Cl)c4C)cc3)CC2)cc1,n,n,n,n,n,n,
CN(C)S(=O)(=O)c1cccc(C(=O)NCC(=O)NC2CCN(Cc3ccccc3)CC2)c1,n,n,n,n,n,n,
O=C(Cc1csc(Nc2nc(=S)[nH]c3ccccc23)n1)N1CCN(c2cccc(C(F)(F)F)c2)CC1,n,80,n,n,69,n,Mdm2 MdmX conf=n

# Assay outcomes from PubChem BioAssay.
